The target in assay [1] is Albumin (Bos taurus) (UniProt P02769). Description: bovine serum albumin binders on microarray, profiling panel, artefact control for SMM control protein annotation, biochemical, small-molecule microarray, Alexa647 label, 635/667 nm fluorescence (AID 1118).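 Note: score merges 667 nm emission intensity and signal-to-noise per printed compound spot.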 The conditions noted are these: BSA-A647 binding, fluorescence 635 nm, higher = more signal.
Assay [2] in a line: small-molecule microarray binders of probe aXIP, primary screen, biochemical, NeuroSMM set, 635/667 nm fluorescence (AID 1119).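 Note: probe is the protein aXip251-270 applied at 1 µg/mL to compound-printed slides; binding of probe to printed compounds measured as 667 nm fluorescence plus signal to noise.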 The following applies: higher = more signal, called active from +8 up or from −8 down.
Assay [3] is described as follows: small-molecule binders of probe aNOTCH3, primary screen, biochemical, small-molecule microarray, 635/667 nm fluorescence (AID 1120).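 Note: probe is a biotin-tagged antibody raised against NOTCH3 rather than NOTCH3 protein; score merges spot fluorescence near 667 nm with spot signal to noise.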 The conditions noted are these: higher = more signal.
Assay [4] in a line: small-molecule binders of probe aNOTCH2, primary screen, biochemical, small-molecule microarray, 635/667 nm fluorescence (AID 1121).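 Note: score merges feature fluorescence read at 667 nm with its signal to noise.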 The conditions noted are these: higher = more signal.
Assay [5] deals with Carbonic anhydrase 2 (Homo sapiens) (UniProt P00918). Description: CAII small-molecule binders, profiling panel, biochemical, small-molecule microarray, Alexa647-labelled CAII (AID 1122). The conditions noted are these: CAII-A647 binding fluorescence, higher = more signal.
Assay [6] in a line: COS7 lysate on small-molecule microarray, probe aHis, 635 nm (AID 1123).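 Note: z-score combines 667nm fluorescence intensity with signal-to-noise per printed compound spot.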 The following applies: COS7 cell lysate, fluorescence, higher = more signal.
Assay [7] can be described thus: compound binding in COS7 lysate, probe aLAP1, primary screen, cell lysate, small-molecule microarray (AID 1124).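 Note: lysate comes from COS7 cells expressing LAP1 and is applied at 0.3 µg/mL; score merges spot fluorescence near 667 nm with signal-to-noise over triplicate slides.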 The following applies: probe aLAP1, fluorescence, higher = more signal.
The test system of assay [8] is Sam68 (KHDRBS1). Briefly: Sam68 small-molecule binders, primary screen, biochemical, small-molecule microarray, 635 nm fluorescence (AID 1125).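 Note: score merges 667 nm channel intensity with signal to noise over triplicate slides.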 The conditions noted are these: small-molecule microarray binding, higher = more signal.
Assay [9] has as its system Chordin-like protein 2 (CHRDL2). Description: CHRDL2 small-molecule binders, primary screen, biochemical, small-molecule microarray, 635 nm fluorescence (AID 1126).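 Note: printed compound slides probed with Chrdl2 protein at 4 µg/mL for 1 h at 4 C; score merges 667 nm emission intensity with signal to noise over three replicate slides.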 The following applies: small-molecule microarray binding, fluorescence 635 nm; higher = more signal.
In assay [10] the target is Concanavalin-A (Canavalia ensiformis) (UniProt P02866). Briefly: ConA small-molecule binders, primary screen, artefact control for SMM control protein annotation, biochemical, small-molecule microarray, Alexa647 label, 635 nm (AID 1127).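 Note: z combines 667 nm emission intensity with signal-to-noise across three replicate slides.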 The conditions noted are these: ConA-A647 binding fluorescence, higher = more signal.
Assay [11] can be described thus: anti-His antibody binders, primary screen, artefact control for SMM control protein annotation, biochemical, small-molecule microarray, 635 nm fluorescence (AID 1128).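 Note: score merges feature fluorescence with signal-to-noise for each printed compound spot.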 The conditions noted are these: anti-His Alexa647 antibody binding, higher = more signal.
Assay [12] concerns Human papillomavirus type 1a E7 protein (residues 1-88). Description: HPV1a E7 small-molecule binders, primary screen, biochemical, small-molecule microarray, residues 1-88, 635 nm (AID 1129). The following applies: small-molecule microarray binding, fluorescence 635 nm; higher = more signal.
The target of assay [13] is Focal adhesion kinase 1 (Homo sapiens) (UniProt Q05397). Briefly: small-molecule microarray binders of FAK, primary screen, biochemical, 635/667 nm fluorescence, BSA, DTT (AID 1130).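 Note: composite of spot emission at 667 nm and signal to noise over triplicate slides.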 The conditions noted are these: PTK2 binding, 635 nm fluorescence, higher = more signal.
For assay [14], the system named is Fibrinogen (Alexa647-labelled). Briefly: fibrinogen binders on compound microarrays, profiling panel, artefact control for SMM control-protein annotation, biochemical, small-molecule microarray, 635/667 nm fluorescence (AID 1131).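 Note: z-score merges 667 nm fluorescence with per-spot signal-to-noise over triplicate slides.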 The following applies: fibrinogen-A647 binding fluorescence, higher = more signal.
For assay [15], the target named is Follistatin (Homo sapiens) (UniProt P19883). Description: follistatin binders on small-molecule microarrays, primary screen, biochemical, small-molecule microarray, 635/667 nm fluorescence (AID 1132). The conditions noted are these: FST binding, 635 nm fluorescence, higher = more signal.
For assay [16], the target named is Fibroblast growth factor 2 (Homo sapiens) (UniProt P09038). Briefly: FGF2 binders on small-molecule microarrays, primary screen, biochemical, small-molecule microarray, 635/667 nm fluorescence (AID 1133). The following applies: small-molecule microarray binding, FGF2, fluorescence 635/667; higher = more signal.
Assay [17] in a line: mitochondrial membrane potential change in A549 cells, profiling panel, cell-based, JC-1 fluorescence, basal, 24 h, 100 nL (AID 1138).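 Note: A549 lung adenocarcinoma cells under basal conditions with no added stimulus; test concentration not given here.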 The following applies: higher = more signal.
Assay [18] relates to Lefty1. Description: Lefty1 binders on small-molecule microarrays, primary screen, biochemical, small-molecule microarray, 635/667 nm fluorescence (AID 1139). The following applies: small-molecule microarray binding, fluorescence 635/667; higher = more signal.
Assay [19] deals with wheat germ agglutinin (Triticum aestivum), Alexa647-labelled. Description: wheat germ agglutinin binders on compound microarrays, profiling panel, artefact control for SMM control-protein annotation, biochemical, small-molecule microarray, 635/667 nm fluorescence (AID 1140).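 Note: score merges 667 nm feature emission with signal to noise over triplicate slides.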 The following applies: WGA-A647 binding, 635 nm fluorescence, higher = more signal.
The target of assay [20] is Luciferin 4-monooxygenase (Photinus pyralis) (UniProt P08659). Description: firefly luciferase enzyme inhibitors, primary screen, biochemical, luminescence, purified enzyme, 2006 set (AID 1141).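 Note: cell-free assay with purified firefly luciferase at 100 ng per well in PBS; test concentration not given here.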 The following applies: SteadyGlo luminescence, 30 min, higher = more signal, called active from +8 up or from −8 down.

Active and inactive are the calls of the source.

Chain of Follistatin (Homo sapiens) (P19883 whole entry, looked up): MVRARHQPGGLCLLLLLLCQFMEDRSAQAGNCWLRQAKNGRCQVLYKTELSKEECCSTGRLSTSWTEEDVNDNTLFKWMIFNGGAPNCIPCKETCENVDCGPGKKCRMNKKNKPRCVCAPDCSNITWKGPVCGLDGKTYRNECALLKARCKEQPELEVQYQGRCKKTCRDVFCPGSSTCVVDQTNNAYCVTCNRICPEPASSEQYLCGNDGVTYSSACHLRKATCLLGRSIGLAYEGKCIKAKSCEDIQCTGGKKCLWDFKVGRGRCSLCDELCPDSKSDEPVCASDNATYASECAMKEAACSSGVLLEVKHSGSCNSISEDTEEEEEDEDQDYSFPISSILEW
Chain of Focal adhesion kinase 1 (Homo sapiens) (Q05397 whole entry, looked up): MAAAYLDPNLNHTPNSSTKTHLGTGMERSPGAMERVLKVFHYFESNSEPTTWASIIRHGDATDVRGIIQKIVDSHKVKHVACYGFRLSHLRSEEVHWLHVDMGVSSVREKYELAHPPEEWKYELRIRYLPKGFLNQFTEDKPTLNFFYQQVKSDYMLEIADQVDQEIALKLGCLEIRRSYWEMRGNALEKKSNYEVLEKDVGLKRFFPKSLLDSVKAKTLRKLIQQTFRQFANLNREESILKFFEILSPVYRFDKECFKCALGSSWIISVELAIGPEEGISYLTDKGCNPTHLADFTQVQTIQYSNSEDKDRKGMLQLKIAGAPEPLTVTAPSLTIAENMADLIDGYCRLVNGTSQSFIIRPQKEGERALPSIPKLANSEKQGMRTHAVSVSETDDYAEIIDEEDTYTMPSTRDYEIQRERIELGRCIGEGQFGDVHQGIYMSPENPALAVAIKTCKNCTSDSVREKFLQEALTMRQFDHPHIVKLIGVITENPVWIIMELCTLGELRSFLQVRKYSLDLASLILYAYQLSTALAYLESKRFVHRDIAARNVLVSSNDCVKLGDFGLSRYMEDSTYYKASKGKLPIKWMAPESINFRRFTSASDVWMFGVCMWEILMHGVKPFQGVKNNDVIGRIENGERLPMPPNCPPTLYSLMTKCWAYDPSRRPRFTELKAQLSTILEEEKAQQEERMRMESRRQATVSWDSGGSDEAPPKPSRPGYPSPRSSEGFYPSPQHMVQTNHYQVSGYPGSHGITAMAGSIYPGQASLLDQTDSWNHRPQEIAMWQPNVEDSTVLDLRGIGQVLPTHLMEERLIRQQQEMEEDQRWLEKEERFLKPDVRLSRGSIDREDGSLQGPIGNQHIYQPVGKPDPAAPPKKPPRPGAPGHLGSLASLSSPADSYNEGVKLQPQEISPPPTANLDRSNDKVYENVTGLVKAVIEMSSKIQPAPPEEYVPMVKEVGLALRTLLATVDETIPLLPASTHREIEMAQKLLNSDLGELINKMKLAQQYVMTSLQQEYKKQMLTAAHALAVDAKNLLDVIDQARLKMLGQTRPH
Chain of Luciferin 4-monooxygenase (Photinus pyralis) (P08659 whole entry, looked up): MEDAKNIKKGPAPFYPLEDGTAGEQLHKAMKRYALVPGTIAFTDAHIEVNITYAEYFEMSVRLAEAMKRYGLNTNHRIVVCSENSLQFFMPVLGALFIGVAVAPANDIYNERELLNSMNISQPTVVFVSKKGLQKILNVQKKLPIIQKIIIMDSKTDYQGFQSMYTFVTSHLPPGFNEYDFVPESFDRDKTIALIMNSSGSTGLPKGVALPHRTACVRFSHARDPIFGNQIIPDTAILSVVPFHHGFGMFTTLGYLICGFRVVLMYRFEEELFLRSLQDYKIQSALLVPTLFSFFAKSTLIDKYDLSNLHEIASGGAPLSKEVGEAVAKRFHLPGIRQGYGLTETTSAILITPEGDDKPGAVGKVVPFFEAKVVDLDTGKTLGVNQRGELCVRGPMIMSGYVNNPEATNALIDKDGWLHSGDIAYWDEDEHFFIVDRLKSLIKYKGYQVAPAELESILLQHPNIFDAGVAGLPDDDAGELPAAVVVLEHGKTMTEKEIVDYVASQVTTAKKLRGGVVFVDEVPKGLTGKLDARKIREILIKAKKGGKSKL
Chain of Fibroblast growth factor 2 (Homo sapiens) (P09038 whole entry, looked up): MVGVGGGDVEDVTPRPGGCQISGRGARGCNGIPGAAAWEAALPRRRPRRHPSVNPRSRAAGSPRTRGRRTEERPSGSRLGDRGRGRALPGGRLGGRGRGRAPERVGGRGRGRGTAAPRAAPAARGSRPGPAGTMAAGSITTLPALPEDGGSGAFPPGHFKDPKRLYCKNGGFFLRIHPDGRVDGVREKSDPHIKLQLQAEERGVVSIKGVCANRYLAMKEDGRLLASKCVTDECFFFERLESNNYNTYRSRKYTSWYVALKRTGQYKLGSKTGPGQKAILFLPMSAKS
Chain of Concanavalin-A (Canavalia ensiformis) (P02866 whole entry, looked up): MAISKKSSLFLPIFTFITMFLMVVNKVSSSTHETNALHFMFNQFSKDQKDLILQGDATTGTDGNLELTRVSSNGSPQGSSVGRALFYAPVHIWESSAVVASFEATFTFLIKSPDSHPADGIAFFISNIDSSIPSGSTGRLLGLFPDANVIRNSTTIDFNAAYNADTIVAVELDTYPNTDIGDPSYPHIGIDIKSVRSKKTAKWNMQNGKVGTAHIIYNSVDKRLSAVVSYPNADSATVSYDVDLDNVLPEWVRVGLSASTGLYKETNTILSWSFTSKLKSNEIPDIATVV
Chain of Albumin (Bos taurus) (P02769 whole entry, looked up): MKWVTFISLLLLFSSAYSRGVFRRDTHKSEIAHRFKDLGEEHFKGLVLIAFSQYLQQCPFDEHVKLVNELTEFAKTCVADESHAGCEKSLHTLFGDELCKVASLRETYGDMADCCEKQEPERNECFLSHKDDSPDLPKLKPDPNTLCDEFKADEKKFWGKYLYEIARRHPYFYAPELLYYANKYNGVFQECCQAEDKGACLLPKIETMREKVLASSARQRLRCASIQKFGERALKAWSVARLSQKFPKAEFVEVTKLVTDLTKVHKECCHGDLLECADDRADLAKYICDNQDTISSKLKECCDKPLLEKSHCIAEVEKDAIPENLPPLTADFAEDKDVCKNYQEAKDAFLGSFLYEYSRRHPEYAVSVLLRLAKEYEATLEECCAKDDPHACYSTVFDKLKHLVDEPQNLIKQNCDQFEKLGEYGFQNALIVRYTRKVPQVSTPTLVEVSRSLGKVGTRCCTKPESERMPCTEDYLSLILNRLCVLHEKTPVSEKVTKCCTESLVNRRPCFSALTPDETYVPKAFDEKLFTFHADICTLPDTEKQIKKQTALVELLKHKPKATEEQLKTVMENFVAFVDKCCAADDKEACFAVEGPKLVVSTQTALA

On to `CCOC(=O)C[C@H]1[C@H](OC(=O)c2ccc(C(=O)c3ccccc3)cc2)[C@@H](NC(=O)c2ccc(-c3ccccc3)cc2)c2cc(OCCCO)ccc2N1C(=O)Cc1ccc(OC)cc1`, for which the composite z-score in assay [1] came to 0.519; in assay [3], 0.16; in assay [4], 0.121; in [5], 0.177; in assay [6], 0.93; in [7], 0.0285. Also, the composite z-score was 0.512 in [8]; -0.0479 in assay [9]; 0.458 in assay [10]; 0.0658 in [11]; 0.556 in assay [12]; 0.0784 in assay [13]. Also, the composite z-score was 0.544 in assay [14]; 0.51 in assay [15]; -0.205 in [16]; 0.374 in assay [18]; 0.223 in assay [19]. In assay [2], the composite Z-score was -0.153 (inactive). In addition, the z-score in [17] is 0.967; in [20], 0.408 (inactive).

For the compound `COCCCNC(=O)[C@@]1(CCC(=O)OC(C)(C)C)N=C(c2ccc(OCCCO)cc2)O[C@H]1c1ccccc1N=[N+]=[N-]`, the composite z-score in [1] was found to be 0.945; in assay [3] it was 0.26; in assay [4] it was 0.325; in assay [5] it was 0.62; in assay [6] it was 2.01; in assay [7], 0.843. The composite z-score in [8] was found to be 1.25; in assay [9] it was 0.279; in assay [10] it was 1.16; in [11], 3.41; in [12], 1.26; in [13], 1.04. In addition, the composite z-score is 1.05 in assay [14]; 1.1 in assay [15]; 1.15 in [16]; -0.167 in assay [18]; 0.548 in [19]. Besides, in assay [2], the composite Z-score was 0.289 (inactive). Moreover, the z-score is 2.07 in assay [17] and -7.45 (inactive) in assay [20].

For the compound `COC(=O)[C@@]1(Cc2ccccc2)[C@H]2c3cc(C(=O)N(C)C)n(Cc4ccc(C)o4)c3C[C@H]2CN1C(=O)c1ccccc1`, the composite z-score was found to be 0.874 in assay [1]; 1.25 in assay [3]; 0.618 in assay [4]; 0.753 in assay [5]; 1.93 in assay [6]; 0.673 in assay [7]. Moreover, the composite z-score in assay [8] was 1.12; in [9], -1.06; in assay [10], 0.354; in [11], 2.6; in assay [12] it was 1.21; in assay [13], 1.73. The composite z-score was 0.705 in assay [14]; 0.764 in assay [15]; 0.188 in assay [16]; -0.566 in assay [18]; 1.26 in assay [19]. Further, in [2], the composite Z-score was 0.173 (inactive). Besides, the figures for the z-score in assay [17] and in assay [20] were -0.0901 and 0.429 (inactive), respectively.

As to `CC[C@@H]1C=C(C(=O)O)[C@H](c2ccccc2)N1S(=O)(=O)c1ccc(C)cc1`, the composite z-score in [1] was 1.08; in assay [3] it was 0.191; in assay [4] it was 0.0167; in assay [5], 0.8; in assay [6], 2.24; in [7] it was 1.38. The composite z-score is 0.95 in [8]; -0.535 in assay [9]; 1.12 in [10]; 2.57 in assay [11]; 1.17 in assay [12]; 0.178 in [13]. The composite z-score was 0.594 in assay [14]; -0.0393 in assay [15]; -0.241 in assay [16]; 0.362 in assay [18]; 1.05 in assay [19]. Besides, the composite Z-score in assay [2] was -0.12 (inactive). In addition, the z-score in assay [17] is -0.719; in assay [20] it was 1.09 (inactive).

In the case of `CCC#CCN(Cc1ccccc1Br)[C@H](/C=C/C1CC1)[C@@H](O)Cc1ccccc1`, the composite z-score in assay [1] was 0.0902; in [3], -0.262; in assay [4], -0.176; in [5], -0.458; in assay [6] it was -0.408; in assay [7], -0.477. Besides, the composite z-score in [8] was -0.549; in assay [9] it was -0.784; in assay [10] it was -0.138; in assay [11], 0.251; in assay [12], -0.499; in assay [13], -0.579. Moreover, the composite z-score is -0.805 in [14]; -0.837 in [15]; -0.984 in assay [16]; -0.355 in [18]; -0.366 in [19]. The composite Z-score in assay [2] is -0.457 (inactive). Besides, the values for the z-score in assay [17] and in assay [20] were -0.368 and 0.619 (inactive), respectively.

In the case of `CCOC(=O)C[C@H]1[C@H](OC(=O)c2ccc(C(=O)c3ccccc3)cc2)[C@@H](NC(=O)C2CCCCC2)c2cc(OCCCO)ccc2N1C(=O)c1ccc2ccccc2n1`, the composite z-score in assay [1] was 0.534; in assay [3] it was -0.0647; in [4], -0.102; in assay [5] it was 0.0738; in [6], 1.05; in assay [7] it was -0.0375. The composite z-score in assay [8] is 1.31; in assay [9] it was 0.24; in assay [10] it was 0.955; in assay [11] it was 0.497; in [12] it was 0.835; in assay [13], 0.0096. Also, the composite z-score worked out at 0.102 in [14]; 0.796 in assay [15]; 0.979 in [16]; 1.41 in assay [18]; 0.0469 in [19]. For the same compound, in assay [2], the composite Z-score is -0.482 (inactive). Further, the results for the z-score in assay [17] and in [20] were 0.956 and 0.425 (inactive), respectively.
